# Laboratory results from PubChem BioAssay (NCATS).
# Records with an inconclusive call do not appear. A call without a number means that no potency is given here. Calls of active or inactive are those of the source. The call rests on the fitted dose curve; in most records, active means well fitted curve in the direction sought with a large enough effect; inconclusive means small, poorly fitted or top-dose-only effect, or another doubt; inactive means no such curve, though single readings can be large; an effect the other way counts as inactive or inconclusive. Where a SMILES comes first, the peptide text is derived from it. [ ]: non-standard residue; d: D form. 2Abz = Nc1ccccc1C(=O)O
# How the values were obtained:
# [1] = P-glycoprotein substrates identified in KB-3-1 adenocarcinoma cell line, qHTS therapeutic library screen (AID 1346986); further: nearly all actives have a fitted effect of over 60% in size
# In short: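 KB-3-1 parental and colchicine-selected P-gp-overexpressing KB-8-5-11 cells (colchicine omitted during assay), 500 cells/well, dosed in dose-response for 72 h at 37 °C; CellTiter-Glo luminescence. Cytotoxic: curve class -1.1 to -2.4, max response >50%, AC50 < 10 uM.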
# [2] = P-glycoprotein substrates identified in KB-8-5-11 adenocarcinoma cell line, qHTS therapeutic library screen (AID 1346987); further: nearly all actives have a fitted effect of over 65% in size
# In short: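 Steps: plate 500 KB-8-5-11 cells/well in DMEM + 10% FCS (colchicine removed); pin compounds in dose-response; incubate 72 h, 37 degree C, 5% CO2; add CellTiter-Glo, 5 min; read luminescence.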
Compound,Potency [1],Potency [2]
CCN(c1cc(C#CCN2CCOCC2)cc(C(=O)NCc2c(C)cc(C)[nH]c2=O)c1C)C1CCC(N(C)CCOC)CC1 (stereo not given),inactive,inactive
CC(C)CC(=O)n1cc(C(N)=O)c(=O)cc1C(O)c1ccccc1 (stereo not given),inactive,inactive
CCC(C)/C=C(C)/C=C/C1=CC2=C(Cl)C(=O)C(C)(OC(C)=O)C(=O)C2=CN1CCCC(=O)O (stereo not given),inactive,inactive
C=C1C[C@]23C[C@H]1CC[C@H]2[C@@]12C=C[C@H](O)[C@@](C)(C(=O)O1)[C@H]2[C@@H]3C(=O)O,inactive,inactive
C=CC(C)(C)C12CC3C(=O)NC(Cc4cnc[nH]4)C(=O)N3C1Nc1ccccc12 (stereo not given),inactive,inactive
CC1=C2C3OC(=O)C(C)C3(O)CCC2(C)CCC1=O (stereo not given),inactive,inactive
COCC(=O)N1CCc2cc(-c3csc(NC(=O)c4cc(OC)cc(OC)c4)n3)ccc21,inactive,inactive
C=Cc1cc(O)cc2nc(-c3ccc(O)c(F)c3)oc12,inactive,inactive
C[C@]12CC[C@@H]3c4ccc(O[C@@H]5O[C@H](C(=O)O)[C@@H](O)[C@H](O)[C@H]5O)cc4CC[C@H]3[C@@H]1CCC2=O,inactive,inactive
COC(=O)C1C(c2ccc(O)cc2)C(C(=O)OC)C1c1ccc(O)cc1 (stereo not given),inactive,inactive
C=C1CC2(C(=O)O)CC1CCC2C1(C)CCCC2(C)C(=O)OC(O)C21 (stereo not given),inactive,inactive
O=C(O[C@H]1[C@@H]2C[C@@H]3OC[C@@](O)([C@H]2[C@H](O[C@@H]2O[C@H](CO)[C@@H](O)[C@H](O)[C@H]2O)O3)[C@@H]1O)c1ccccc1,inactive,inactive
CCC(C)C1NC(=O)C2CCCN2C(=O)C(C(C)C)NC(=O)c2ccccc2NC(=O)C(Cc2ccc(O)cc2)NC(=O)C(C)NC(=O)C(C(C)O)NC1=O (stereo not given) (cyclo([2Abz]VPITAY); configuration not given here),inactive,inactive
O=C(O)c1ccc(CCCc2ccc(OCCc3ccc(F)cc3)cc2)o1,inactive,inactive
CO[C@@H]1COCC[C@@H]1N[C@@H]1CC[C@@](C(=O)N2CCc3ncc(C(F)(F)F)cc3C2)(C(C)C)C1,inactive,inactive
